Holding throughout (experiment): universal protein binding microarray (PBM); transcription factors of Arabidopsis thaliana; high values mean tight binding
The target in one test is T1, GST-ANAC092(1-176) (Arabidopsis thaliana, UniProt Q9FKA0 1-176).
T1 sequence: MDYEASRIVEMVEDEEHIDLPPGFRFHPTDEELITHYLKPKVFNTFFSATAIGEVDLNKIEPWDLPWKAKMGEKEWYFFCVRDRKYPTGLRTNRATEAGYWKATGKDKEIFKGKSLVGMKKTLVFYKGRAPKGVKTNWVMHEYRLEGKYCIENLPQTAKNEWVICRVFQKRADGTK
As to conditions: protein: recombinant; tags: GST; chain copies: 2; dsDNA, one strand shown. In short, it runs like this:
(§1)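 Each value is a normalised enrichment score (E-score) describing binding. The GST-tagged proteins, NAC-domain, full-length or DNA-binding-domain, were induced in cells (zinc-finger proteins with zinc acetate added) and purified on glutathione–Sepharose 4B. They were applied at 200 to 500 nM final, in duplicate, to double-stranded custom all-10-mer Agilent 4 × 180K arrays, and gapped and ungapped 8-mers were scored.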

In another test the target is GST-NTL6(1-168) (Arabidopsis thaliana, UniProt Q9SCK6 1-168). The conditions noted are these: protein: recombinant; tags: GST; chain copies: 2; dsDNA, one strand shown. The procedure, abridged: as §1
GST-NTL6(1-168), sequence (Q9SCK6 1-168): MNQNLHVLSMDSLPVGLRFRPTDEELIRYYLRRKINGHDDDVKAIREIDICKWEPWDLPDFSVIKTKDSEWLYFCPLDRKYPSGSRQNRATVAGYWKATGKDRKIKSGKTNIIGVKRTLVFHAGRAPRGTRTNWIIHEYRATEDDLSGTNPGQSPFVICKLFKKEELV
In another test the target is T2, GST-ANAC019 NAC domain (Arabidopsis thaliana, UniProt Q9C932 14-162).
T2 sequence: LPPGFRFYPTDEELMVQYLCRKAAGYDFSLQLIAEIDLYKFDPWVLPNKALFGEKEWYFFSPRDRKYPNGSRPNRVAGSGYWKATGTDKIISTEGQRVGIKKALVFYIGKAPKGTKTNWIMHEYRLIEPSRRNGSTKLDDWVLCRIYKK
The conditions noted are these: protein: recombinant; tags: GST; chain copies: 2; dsDNA, one strand shown. The procedure, abridged:
as §1

For the next test, the target named is T3, GST-ANAC055(1-171) (Arabidopsis thaliana, UniProt Q9LDY8 1-171).
T3 sequence: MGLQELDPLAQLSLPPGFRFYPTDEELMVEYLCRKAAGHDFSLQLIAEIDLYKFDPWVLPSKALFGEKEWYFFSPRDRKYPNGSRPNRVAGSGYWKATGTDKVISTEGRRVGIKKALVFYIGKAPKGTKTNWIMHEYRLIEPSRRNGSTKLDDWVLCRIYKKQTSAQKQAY
The conditions noted are these: protein: recombinant; tags: GST; chain copies: 2; dsDNA, one strand shown. In short, it runs like this:
as §1

The target in a further test is T4, GST-ATAF1 NAC domain (Arabidopsis thaliana, UniProt Q39013 7-158).
T4 sequence: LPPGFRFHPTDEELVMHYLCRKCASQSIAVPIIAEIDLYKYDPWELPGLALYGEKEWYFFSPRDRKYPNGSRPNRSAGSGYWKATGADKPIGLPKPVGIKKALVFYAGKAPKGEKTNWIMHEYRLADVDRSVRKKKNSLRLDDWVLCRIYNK
As to conditions: protein: recombinant; tags: GST; chain copies: 2; dsDNA, one strand shown. In short, it runs like this: as §1

Test [1] has as its target T5, GST-ANAC092(1-285) full length (Arabidopsis thaliana, UniProt Q9FKA0 1-285).
T5 sequence: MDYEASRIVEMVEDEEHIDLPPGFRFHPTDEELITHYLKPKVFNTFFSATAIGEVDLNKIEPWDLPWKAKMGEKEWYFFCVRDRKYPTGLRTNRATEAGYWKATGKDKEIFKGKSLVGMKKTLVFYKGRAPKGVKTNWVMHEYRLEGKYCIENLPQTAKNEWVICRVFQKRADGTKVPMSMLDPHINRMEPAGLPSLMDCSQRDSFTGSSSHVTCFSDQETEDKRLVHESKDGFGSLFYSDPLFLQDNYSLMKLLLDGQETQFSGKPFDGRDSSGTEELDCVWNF
As to conditions: protein: recombinant; tags: GST; chain copies: 2; dsDNA, one strand shown. The procedure, abridged: as §1

The target of a further test is T6, GST-NST2(1-184) (Arabidopsis thaliana, UniProt Q9M274 1-184).
T6 sequence: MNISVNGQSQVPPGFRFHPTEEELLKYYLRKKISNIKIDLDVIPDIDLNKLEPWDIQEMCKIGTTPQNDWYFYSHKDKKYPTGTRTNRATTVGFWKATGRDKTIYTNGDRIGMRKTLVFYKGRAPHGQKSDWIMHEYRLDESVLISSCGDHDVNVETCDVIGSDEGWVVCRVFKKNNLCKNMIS
The conditions noted are these: protein: recombinant; tags: GST; chain copies: 2; dsDNA, one strand shown. In short, it runs like this:
as §1

Another test has as its target T7, GST-NTL8 NAC domain (Arabidopsis thaliana, UniProt Q9XIN7 14-156).
T7 sequence: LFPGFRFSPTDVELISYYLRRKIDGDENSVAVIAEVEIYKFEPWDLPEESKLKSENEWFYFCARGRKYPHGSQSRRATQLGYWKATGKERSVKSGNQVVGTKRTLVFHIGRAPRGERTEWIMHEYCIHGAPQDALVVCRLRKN
As to conditions: protein: recombinant; tags: GST; chain copies: 2; dsDNA, one strand shown. The procedure, abridged:
as §1

The target of another test is T8, GST-SND1(1-203) (Arabidopsis thaliana, UniProt Q9LPI7 1-203).
T8 sequence: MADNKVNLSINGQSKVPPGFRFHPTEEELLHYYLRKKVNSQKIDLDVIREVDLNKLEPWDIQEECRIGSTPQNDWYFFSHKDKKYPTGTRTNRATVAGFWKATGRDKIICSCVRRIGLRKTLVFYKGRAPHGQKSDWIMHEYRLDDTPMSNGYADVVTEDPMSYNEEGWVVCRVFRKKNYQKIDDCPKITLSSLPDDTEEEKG
The conditions noted are these: protein: recombinant; tags: GST; chain copies: 2; dsDNA, one strand shown. The procedure, abridged: as §1

The target in a further test is T9, GST-VND7 NAC domain (Arabidopsis thaliana, UniProt Q9C8W9 9-158).
T9 sequence: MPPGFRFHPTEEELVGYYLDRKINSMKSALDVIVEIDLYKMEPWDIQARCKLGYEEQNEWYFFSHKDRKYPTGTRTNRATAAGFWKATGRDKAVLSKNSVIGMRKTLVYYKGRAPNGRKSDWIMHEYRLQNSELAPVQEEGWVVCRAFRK
As to conditions: protein: recombinant; tags: GST; chain copies: 2; dsDNA, one strand shown. The procedure, abridged: as §1

A further test concerns the target T10, GST-NAP(1-166) (Arabidopsis thaliana, UniProt O49255 1-166).
T10 sequence: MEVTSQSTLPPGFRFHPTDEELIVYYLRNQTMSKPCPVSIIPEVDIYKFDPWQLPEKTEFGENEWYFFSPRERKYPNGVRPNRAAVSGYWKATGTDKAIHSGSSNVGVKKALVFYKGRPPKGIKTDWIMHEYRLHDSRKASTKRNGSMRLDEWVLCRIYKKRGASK
As to conditions: protein: recombinant; tags: GST; chain copies: 2; dsDNA, one strand shown. In short, it runs like this: as §1

The target in a further test is GST-WRKY1(266-371) (Arabidopsis thaliana, UniProt Q9SI37 266-371). As to conditions: protein: recombinant; tags: GST; dsDNA, one strand shown. In short, it runs like this: as §1
GST-WRKY1(266-371), sequence (Q9SI37 266-371): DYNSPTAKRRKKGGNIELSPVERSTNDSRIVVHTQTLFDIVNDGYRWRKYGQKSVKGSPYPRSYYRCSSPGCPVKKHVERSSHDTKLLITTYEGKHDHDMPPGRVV

For the sequence AAGAAACC, the binding signal with GST-ANAC092(1-176) turned out to be 0.246 E-score; in the test with GST-NTL6(1-168) it was 0.261 E-score; with GST-ANAC019 NAC domain, 0.0937 E-score; in the test with GST-ANAC055(1-171) it was 0.135 E-score; with GST-ATAF1 NAC domain, 0.177 E-score; in [1], 0.311 E-score. The binding signal in the test with GST-NST2(1-184) came to 0.265 E-score; in the test with GST-NTL8 NAC domain, 0.435 E-score; with GST-SND1(1-203) it was 0.216 E-score; in the test with GST-VND7 NAC domain, 0.139 E-score.

Turning to TCGCGTAA, the binding signal came to 0.283 E-score with GST-ANAC092(1-176); 0.0668 E-score with GST-NTL6(1-168); 0.0885 E-score in the test with GST-ANAC055(1-171); 0.141 E-score with GST-ATAF1 NAC domain; 0.385 E-score in [1]; 0.259 E-score with GST-NST2(1-184). Moreover, the results for the binding signal with GST-SND1(1-203) and with GST-VND7 NAC domain were 0.459 E-score and 0.14 E-score, respectively.

With CCCCGCCC, the binding signal was 0.325 E-score in the test with GST-ANAC092(1-176); 0.319 E-score with GST-NTL6(1-168); 0.329 E-score in the test with GST-ANAC019 NAC domain; 0.178 E-score with GST-ANAC055(1-171); 0.262 E-score in the test with GST-ATAF1 NAC domain; 0.343 E-score in test [1]. The binding signal was 0.0894 E-score in the test with GST-NAP(1-166); 0.297 E-score with GST-NST2(1-184); 0.372 E-score with GST-NTL8 NAC domain; 0.378 E-score with GST-SND1(1-203); 0.273 E-score with GST-VND7 NAC domain.

Turning to ACGCCATG, the binding signal in the test with GST-ANAC092(1-176) came to 0.336 E-score; in test [1], 0.404 E-score; with GST-NAP(1-166), 0.154 E-score; in the test with GST-NST2(1-184), 0.128 E-score; in the test with GST-SND1(1-203) it was 0.222 E-score; in the test with GST-VND7 NAC domain, 0.0848 E-score.

Consider GGCGTCAA, for which the results for the binding signal with GST-SND1(1-203) and with GST-WRKY1(266-371) were 0.0673 E-score and 0.401 E-score, respectively.

On to AGGAAAGC, for which the binding signal amounted to 0.23 E-score in the test with GST-ANAC092(1-176); 0.253 E-score in the test with GST-NTL6(1-168); 0.214 E-score with GST-ANAC019 NAC domain; 0.119 E-score in the test with GST-ANAC055(1-171); 0.124 E-score with GST-ATAF1 NAC domain; 0.0813 E-score in test [1]. For the same sequence, the binding signal in the test with GST-NAP(1-166) worked out at 0.0763 E-score; in the test with GST-NST2(1-184), 0.0888 E-score; in the test with GST-NTL8 NAC domain, 0.436 E-score; with GST-SND1(1-203), 0.188 E-score; in the test with GST-VND7 NAC domain it was 0.177 E-score.

Take ACGCTTCC: the binding signal with GST-ANAC092(1-176) worked out at 0.334 E-score; with GST-NTL6(1-168) it was 0.0789 E-score; with GST-ANAC019 NAC domain it was 0.171 E-score; in the test with GST-ANAC055(1-171) it was 0.106 E-score; with GST-ATAF1 NAC domain, 0.139 E-score; in test [1], 0.402 E-score. Further, the binding signal is 0.0721 E-score with GST-NAP(1-166), 0.206 E-score in the test with GST-NST2(1-184), 0.296 E-score with GST-SND1(1-203) and 0.151 E-score with GST-VND7 NAC domain.

As for CTTGCTTC, the binding signal with GST-ANAC092(1-176) stood at 0.288 E-score; in the test with GST-NTL6(1-168), 0.295 E-score; with GST-ANAC019 NAC domain, 0.0507 E-score; in test [1], 0.368 E-score; with GST-NST2(1-184) it was 0.204 E-score; in the test with GST-NTL8 NAC domain, 0.303 E-score. Also, the binding signal with GST-SND1(1-203) is 0.403 E-score; in the test with GST-VND7 NAC domain, 0.0829 E-score.

In the case of ACCTTTCC, the binding signal stood at 0.188 E-score with GST-ANAC092(1-176); 0.196 E-score with GST-NTL6(1-168); 0.0893 E-score with GST-ANAC055(1-171); 0.0538 E-score in test [1]; 0.0986 E-score in the test with GST-NST2(1-184); 0.431 E-score with GST-NTL8 NAC domain. The values for the binding signal with GST-SND1(1-203) and in the test with GST-VND7 NAC domain were 0.143 E-score and 0.0596 E-score, respectively.

Regarding GAAGGAAA, the binding signal with GST-ANAC092(1-176) amounted to 0.243 E-score; in the test with GST-NTL6(1-168), 0.455 E-score; with GST-ANAC019 NAC domain, 0.118 E-score; with GST-ANAC055(1-171) it was 0.184 E-score; with GST-ATAF1 NAC domain, 0.096 E-score; in test [1], 0.131 E-score. Further, the binding signal in the test with GST-NST2(1-184) was 0.214 E-score; in the test with GST-NTL8 NAC domain it was 0.485 E-score; in the test with GST-SND1(1-203) it was 0.234 E-score; in the test with GST-VND7 NAC domain, 0.108 E-score.

With AAACCCTC, the binding signal with GST-NTL6(1-168) is 0.141 E-score; with GST-ANAC019 NAC domain, 0.0591 E-score; with GST-ANAC055(1-171), 0.134 E-score; with GST-NAP(1-166), 0.0744 E-score; in the test with GST-NTL8 NAC domain, 0.414 E-score; in the test with GST-SND1(1-203), 0.101 E-score. In addition, the binding signal with GST-VND7 NAC domain came to 0.1 E-score.

Values taken from PMC4081100, “A DNA-binding-site landscape and regulatory network analysis for NAC transcription factors in Arabidopsis thaliana”.
